# Data: PubChem BioAssay AID463173 (ICCB-Longwood Screening Facility, Harvard Medical School, 2010)
# Among all 52,000 compounds or so, about 4,300 (8.3%) were called active. This excerpt belongs to a sample that is enriched for actives. Values without a mark were called inactive. No stated cut-off is given here; in the data, active means survival mostly below about 52% (no sharp cut-off); inactive means mostly above about 56%.
# Tested on: DeltatarO mutant
# Assay: growth inhibition of S. aureus wild type versus tarO mutant, primary screen, teichoic acid synthesis inhibitors, RN4220, OD600 (AID 463173)
# Conditions: OD600, 18 h, stronger effect = lower value, screened at 18.75 µg/mL (by protocol)
row,Structure (SMILES),survival
1,Cn1c(=O)c2c(-c3ccccc3)n3c(c2n(C)c1=O)C(c1ccccc1[N+](=O)[O-])Nc1ccccc1-3 (configuration not stated),79%
2,CCN1CCSc2ccc(C(=O)NCc3ccc(F)cc3)cc21,97%
3,CC1=CCC(C(=O)Nc2nc3ccccc3s2)C(C(=O)O)C1 (configuration not stated),49%
4,Cc1ccccc1CNC(=O)c1ccc2nc(C(C)C)oc2c1,83%
5,N#CC1=C(N)Oc2c(c(=O)oc3ccccc23)C1,31% (active)
6,COc1ccc(-c2nc3ccccc3s2)cc1NC(=O)c1ccccc1OC,77%
7,Clc1cccc(N2CCN(c3ncnc4c3nc3n4CCCCC3)CC2)c1,11% (active)
8,CC(C)(Cc1ccc(O)cc1)NC(=O)c1ccccc1,86%
9,Cc1ccc(NC(=O)Cc2coc3ccc(C(C)C)cc23)cc1Cl,37% (active)
10,CN(Cc1ccccc1)S(=O)(=O)c1ccc(F)c(C(=O)Nc2cccc(Cl)c2Cl)c1,134%
11,COc1ccc(NC(=O)c2ccc(-c3nc(CSc4ccccc4)c(C)o3)cc2)cc1OC,84%
12,Cc1ccc(-c2noc(CN(C(=O)COc3cc(C)cc(C)c3C)C(C)C)n2)cc1,-3% (active)
13,O=C1CCCC/C1=N\Nc1ccc(N2CCCCC2)cc1,90%
14,COCCc1nn2c(=O)cc(COC(=O)c3ccccc3C)nc2s1,-5% (active)
15,CCC(Sc1nc2ccccc2c2nc(-c3ccccc3)nn12)C(=O)Nc1cccc(OC)c1 (configuration not stated),94%
16,CCOC(=O)c1ccc2c(c1)N(C(CC)C(=O)Nc1ccccc1OC)C(=O)c1ccccc1S2 (configuration not stated),101%
17,N#CC(C#N)=Cc1cn(CCCOc2ccccc2Cl)c2ccccc12,76%
18,O=C(CSc1nc(=O)n(Cc2ccco2)c2c1CCC2)NCc1ccc(Cl)cc1,69%
19,COc1ccc(CCN2C(=O)CN=C2Nc2ccc(F)cc2)cc1OC,78%
20,COc1ccc(CN2C(=O)N(c3ccc(F)cc3)C(=O)C2CC(=O)Nc2ccccc2)cc1 (configuration not stated),77%
21,CC(C)Sc1ncc(Cl)c(C(=O)Nc2c(C(=O)Nc3ccccc3)oc3ccccc23)n1,61%
22,COc1ccc(-n2c(SCC(=O)N3CCc4ccccc43)nc3c([nH]c4ccccc43)c2=O)cc1,92%
23,CCOC(=O)c1ccc(N2C(=O)c3[nH]nc(-c4ccc(C)cc4)c3C2c2cccc(F)c2)cc1 (configuration not stated),117%

row,Structure (SMILES),survival
1,Cc1ccc(C)c(Nc2ncnc3c2cnn3-c2ccc(F)cc2)c1,-1% (active)
2,CN(C)CCN(Cc1ccccc1)S(=O)(=O)c1ccc(-c2cc(C(F)(F)F)on2)s1,87%
3,N#CCN(CC#N)C(=O)c1cc(-c2ccccc2)nc2ccccc12,89%
4,O=C(COCc1cc(-c2cccs2)on1)NCc1ccc(Cl)cc1,64%
5,CCOC(=O)N1CCC(NC(=O)c2ccc3c(c2)N(Cc2ccc(F)cc2)C(=O)c2ccccc2S3=O)CC1 (configuration not stated),58%
6,Clc1ccc(CNc2nc3ccccc3c3nc(-c4cccnc4)nn23)cc1,80%
7,Cc1cc(NC(=O)c2ccc3c(c2)N(Cc2cccc(Cl)c2)C(=O)c2ccccc2S3(=O)=O)ccc1Br,90%
8,O=C(NC1CCCCC1)c1ccc2c(c1)N(Cc1ccccc1)C(=O)c1ccccc1S2,46% (active)
9,CC(C)(C)C1CCc2onc(C(=O)Nc3sc4c(c3C#N)CCCC4)c2C1 (configuration not stated),105%
10,COc1cc(C2C(C(=O)Nc3ccccc3C)=C(C)Nc3nc(SCc4cc(C)ccc4C)nn32)ccc1O (configuration not stated),105%
11,Cc1ccc(C)c(NC(=O)c2cc(S(=O)(=O)NCCC3=CCCCC3)ccc2F)c1,52% (active)
12,COCCNC(=O)C(=O)NCC(c1cccnc1)N1CCN(c2ccccc2F)CC1 (configuration not stated),70%
13,CCN(CC)S(=O)(=O)c1ccc2c(c1)c(=O)c(C(=O)N1CCN(c3cccc(C)c3)C(C)C1)cn2C (configuration not stated),78%
14,CC(=O)N1CCCc2cc(S(=O)(=O)N(CCN(C)C)Cc3ccccc3)ccc21,102%
15,CCn1c(COc2ccc(Cl)cc2Cl)nc2ccccc21,57%
16,O=C(C1CCC(CNS(=O)(=O)c2ccc(Br)s2)CC1)N1CCN(c2ccc(F)cc2)CC1 (configuration not stated),74%
17,CCn1c(NN)nc2sc3c(c2c1=O)CC(C)(C)OC3,104%
18,CC(C)(Oc1ccc(Br)cc1)C(=O)Nc1cc(-c2nc3ccccc3[nH]2)ccc1Cl,76%
19,O=C(CSc1nccn1Cc1ccc(F)cc1)Nc1nc2ccccc2s1,83%
20,Cc1ccc(NC(=O)c2cccc3c(=O)c4c([nH]c23)CCCC4)c(C)c1,69%
21,Cc1ccc(-n2c(=O)c3c(c4cc(C)ccc4n3C)n(CC(=O)NCc3ccccc3Cl)c2=O)cc1,74%
22,COc1ccc(-n2ncc(C(=O)NCc3ccco3)c2C2CCN(C(=O)OC(C)(C)C)CC2)cc1,83%
23,COc1ccc(-n2c(SCC(=O)Nc3nnc(C)s3)nc3c([nH]c4ccccc43)c2=O)cc1,83%

row,Structure (SMILES),survival
1,Cc1ccc(CN(Cc2ccco2)c2cnc(S(C)(=O)=O)nc2C(=O)Nc2ccccc2Br)o1,44%
2,Cc1ccc(-n2nc(C(=O)Nc3ccc(C)c(F)c3)c3c4ccccc4n(C)c3c2=O)cc1,92%
3,Cc1c(C(=O)Nc2ccccc2)sc2ncn(CC(=O)N3CCOCC3)c(=O)c12,87%
4,CCSc1nnc(C2CCCN(C(=O)NCc3ccccc3)C2)n1C (configuration not stated),84%
5,O=C(Nc1ccccc1C(=O)OCc1cc(=O)n2c3c(sc2n1)CCCC3)c1ccc(F)cc1,106%
6,Cc1ccc(C)c(Cn2c(=O)n(CC3CCC(C(=O)N4CCOCC4)CC3)c(=O)c3sccc32)c1 (configuration not stated),80%
7,Cc1ccc(CNC(=O)c2ccc(CSCc3c(F)cccc3Cl)o2)cc1,90%
8,CCN1CCSc2ccc(C(=O)NCc3ccccc3Br)cc21,62%
9,CCOC(=O)c1nc(Nc2cccc(C)c2)c2ccccc2n1,75%
10,Cc1cccc2sc(N3CCN(C(=O)CS(=O)(=O)c4ccc(F)cc4)CC3)nc12,102%
11,COc1ccc(-c2noc(CNC(=O)COc3cccc(C)c3C)n2)cc1,51%
12,Cc1cc(-c2ccc(C)c(S(=O)(=O)N(C)c3ccc(C)c(C)c3)c2)on1,86%
13,CCCc1ncc(C(O)c2ccccc2OC)n1C (configuration not stated),85%
14,Cn1c(=O)[nH]c(=O)c2c1nc(CN1CCN(c3ccccc3F)CC1)n2Cc1ccc(F)cc1,122%
15,CCOC(=O)c1c(C)n(-c2ccccc2)c2ccc(OC(=O)c3cccc(Cl)c3)cc12,79%
16,CC(=O)N1CCN(CCN2C(=O)C3C4c5ccccc5C(c5ccccc54)C3C2=O)CC1 (configuration not stated),94%
17,CCOc1ccc(CCNC(=O)CCn2c(=O)c3cccn3c3ccc(F)cc32)cc1OCC,42% (active)
18,COc1ccccc1C(=O)NCCn1cc(SCc2ccc(C)cc2)c2ccccc21,22% (active)
19,COc1ccc(-c2cn3nc(N4CCC(C(=O)Nc5cccc(OC)c5)CC4)sc3n2)cc1,94%
20,CCn1c(=O)cc(OCC(=O)Nc2cc(Cl)c(OC)cc2OC)c2ccccc21,69%
21,CCOc1ccc(-c2cc3c(=O)n(Cc4nc(-c5cccc(OC)c5OC)oc4C)ccn3n2)cc1Cl,187%
22,Cc1cccc(N(C)C(=O)Cn2cnc3nc4c(cc3c2=O)CCCC4)c1,17% (active)
23,CCOC(=O)c1cccc(NC(=O)CCS(=O)(=O)c2ccc(Br)s2)c1,71%

row,Structure (SMILES),survival
1,COc1ccc(C(=O)N(Cc2cc(OC)c(OC)c(OC)c2)CC2CCCO2)cc1 (configuration not stated),48%
2,CCSc1nnc2c(n1)OC(c1cc(OC)c(OC)c(OC)c1)Nc1ccccc1-2 (configuration not stated),61%
3,CCCN(CCC)CCCNC(=O)C1CCN(c2nc3ccc(CC)cc3s2)CC1,54%
4,CCCSc1ncc(Cl)c(C(=O)Nc2scc(-c3ccc(C)cc3)c2C(=O)OCC)n1,62%
5,CCCOc1ccc(C(=O)Nc2ccc3oc(-c4ccncc4)nc3c2)cc1,62%
6,COc1ccc(CNC(=O)CSc2nc3ccccc3nc2Cc2ccccc2OC)cc1,70%
7,COc1ccc(-c2csc3ncnc(Nc4cccc(OC)c4)c23)cc1,69%
8,Cc1ccc(C2=Nc3ccccc3N(CC(=O)NCc3ccccc3Cl)C(=O)C2)cc1C,82%
9,Cc1[nH]n(-c2ccc(Cl)cc2)c(=O)c1C(=O)c1ccccc1,40% (active)
10,Cc1ccc(C(=O)Nc2nc(-c3ccccc3)ns2)cc1,59%
11,COc1ccc(Nc2c(-c3ccc(C)o3)nc3ccc(Cl)cn23)cc1,65%
12,CCCCN(C)CCNC(=O)c1ccc2c(=O)n(CCc3ccccc3)c(=O)[nH]c2c1,77%
13,O=C(NCc1ccccc1F)C(=O)NCC(c1ccco1)S(=O)(=O)c1ccccc1 (configuration not stated),-5% (active)
14,Fc1ccc(C2=CC(c3ccc(F)cc3)n3c(nc4ccccc43)N2)cc1 (configuration not stated),87%
15,CCOC(=O)c1cccc(NC(=O)Cn2c(CC(=O)N3CCCC3)nc3ccccc32)c1,83%
16,CCOC(=O)c1c(NC(=O)c2cc(CC)on2)sc(C(C)=O)c1C,52%
17,C=CCC1N(c2ccccc2)C(=O)C2C(C(=O)O)C3C=CC21O3 (configuration not stated),103%
18,CSc1oc(-c2ccc(F)cc2)nc1S(=O)(=O)c1ccc(Br)cc1,41% (active)
19,COc1cc2cc(C)c(SCC(=O)N3CCN(C(=O)c4ccco4)CC3)nc2cc1OC,73%
20,O=C(c1cccc(F)c1)N1CCN(C(=O)c2cccc3ccccc23)CC1,92%
21,CCC(CC)C(=O)OCc1cc(=O)n2nc(C3CC3)sc2n1,62%
22,Cc1c2cnn(-c3ccccc3)c(=O)c2c(C)n1CCCC(=O)Nc1ccc(F)cc1F,72%
23,O=C(c1ccc2c(c1)N(Cc1ccc(Cl)cc1)C(=O)c1ccccc1S2(=O)=O)N1CCN(Cc2ccccc2)CC1,78%
